# Activity calls are given as the source filed them.
# Assay: A549 lung cancer cell viability effects, profiling panel, resazurin fluorescence, 24 h, PK04 Diversity Set (AID 1171); also: test concentration not given here
# Settings: higher = more signal, called active from +8 up or from −8 down
row,Compound,z-score
1,COCCOC(=O)N1C(=O)[C@@]2(c3cc(C#CCC(C(=O)OC)C(=O)OC)ccc31)[C@H](C(=O)N1CCc3cc(OC)c(OC)cc3C1)[C@H]1C(=O)O[C@H](c3ccccc3)[C@H](c3ccccc3)N1[C@@H]2c1ccc(O)cc1,0.0392 (inactive)
2,CCC(CC)C(O)C1C=CC2C(=O)N(C)C(=O)C2N1N1CCCCC1 (stereo not given),0.0051 (inactive)
3,COc1cc2c(cc1O)C(c1ccc(CN3CCCC3)cc1)N(Cc1ccc([N+](=O)[O-])o1)CC2 (stereo not given),-0.679 (inactive)
4,COc1cc(OC)c(C(O)C2C=CC3C(=O)N(c4ccccc4)C(=O)C3N2Nc2ccccc2F)cc1Br (stereo not given),-0.568 (inactive)
5,NC(=O)N1C(=O)C2C(C1=O)C1C=C(CCCO)C2C(c2ccc(CN3CCCC3)cc2)N1Cc1cccc(OC(F)(F)F)c1 (stereo not given),0.657 (inactive)
6,CC(C)C[C@H]1NC(=O)[C@@]23C(=O)N[C@@H](Cc4ccccc4)C2[C@H](C)[C@@]2(C)O[C@H]2C3/C=C/C/C=C\CNC(=O)[C@@H]2CCCN2C1=O (stereo not given in full),-0.659 (inactive)
7,COC(=O)[C@@]1(Cc2ccc(F)cc2)[C@H]2c3cc(C(=O)N(C)C)n(CCn4cc([N+](=O)[O-])nc4C)c3C[C@H]2CN1C(=O)c1ccccc1,-0.792 (inactive)
8,C=CC[C@]1(C(=O)NCCCOC)N=C(c2ccc(OCCCO)cc2)O[C@H]1c1ccccc1,1.32 (inactive)
9,COCCOC(=O)N1C(=O)[C@@]2(c3cc(C#CC4=CCCCC4)ccc31)[C@H](c1ccccc1OCCO)N1[C@H](c3ccccc3)[C@H](c3ccccc3)OC(=O)[C@H]1[C@@H]2C(N)=O,-1.35 (inactive)
10,CC(C)C[C@@H]1NC(=O)[C@@]23C(=O)N[C@@H](Cc4ccccc4)C2[C@H](C)[C@@]2(C)O[C@H]2C3/C=C/C/C=C\CNC(=O)[C@@H](CC(C)C)NC1=O (stereo not given in full),1.31 (inactive)

# — PubChem BioAssay
